Reference: PubChem BioAssay (NCI)
About 83,000 compounds went through this panel and 20% of them were active in at least one assay; those are over-represented in the sample as a whole.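 Assay: single dose, 48 h. Readout: percent growth (0 = no net growth; negative = cell death). Active: <10.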 Values without a mark were called inactive. Calls of active or inactive are those of the source.

system: HS 578T breast; experiment: NCI-60 one-dose screen, 48 h (100 = growth as untreated, 0 = no growth, -100 = all killed); details: 10 µM unless noted
Experimental: Growth inhibition of the HS 578T human tumor cell line is measured as a screen for anti-cancer activity. Cells are grown in 96 well plates and exposed to the test compound for 48 hours. Compounds are tested at a single concentration, which is 10^-5 M for most compounds. The reported endpoint is percent growth (GI% or GIPRCNT), where numbers from 0 - 100% represent growth inhibition, and numbers from -100% - 0 represent cell death. For example, a value of 40 represents 60% growth inhibition. A value of 0 means no net growth occurred over the course of the experiment. A value of -40 indicates 40% of cells at the beginning of the experiment died by the end of the experiment. A value of -100 means all cells are dead at the end of the experiment.
NCI-60 Human Tumor Cell Lines Screen was performed using the standard one-dose NCI protocol, which is described in more detail at https://dtp.cancer.gov/discovery_development/nci-60/default.htm.
Compounds with GIPRCNT values below 10 were considered active. Activity score was based on GIPRCNT using the following formula: […]
Score is 0 for GIPRCNT values of 100 or above, 50 for GIPRCNT values of 0, and 100 for GIPRCNT values of -100.

Row | Compound | growth
1 | CCOC(=O)c1c2c(n3ccccc13)C(=O)c1ncccc1C2=O | 52.6%
2 | CN(C)c1ccc(/C=C2/C=C(c3ccccc3)OC2=O)cc1 | 101%
3 | CCNc1nc(-c2ccc(F)cc2)c(C#N)c(=O)n1C | 37.5%
4 | CCOC(=O)/C=C/c1c(C)[nH]c(=O)[nH]c1=O | 105%
5 | N#Cc1c(-c2cccc([N+](=O)[O-])c2)cc(-c2ccc(Nc3nc(Nc4ccc(F)cc4)nc(Nc4ccc(F)cc4)n3)cc2)nc1N | 87.9%
6 | O=C(Nc1cccnc1Nc1ccc(Cl)cc1)c1cn(Cc2ccc(F)cc2)nn1 | 93.2%
7 | O=C(CCCCCCCCC(=O)N/N=C\c1cc(Cl)ccc1O)N/N=C\c1cc(Cl)ccc1O | 66.3%
8 | CCOC(=O)c1c2c(n3c1NCC3)-c1ccccc1C2=O | 106%
9 | COc1ccc2nc3ccccc3c(NCc3ccc(F)cc3)c2c1 | 26.1%
10 | CN1CCN(c2ccc3c(c2)nc(NNC(=O)c2cnccn2)c2cccn23)CC1 | 75.4%
11 | N/C(=N\c1nc2ccccc2s1)NC(=NC1CCCCC1)NC1CCCCC1 | 37.8%
12 | COc1ccc(Cl)cc1Nc1nc(C(F)(F)F)ccc1C(=O)N/N=C/c1ccccc1Cl | 9.51% (active)
13 | CCOC(=O)C1=C(C)N=C2SC=C(c3ccccc3)N2[C@H]1c1cn[nH]c1-c1ccc(Cl)cc1 | 45.6%
14 | CC1CN=C(c2cccc(-c3ccc(-c4ccccc4)o3)c2)N1 (stereo not given) | 17.4%
15 | Cc1cc2oc(=O)cc(CP(=O)(O)O)c2cc1O | 94.5%
16 | c1ccc(CNc2ccc3nc(CCC4CCCCC4)[nH]c3c2)cc1 | 80.9%
17 | Fc1ccc(CNc2c3ccccc3nc3ccccc23)cc1 | 39.5%
18 | CC(=O)N/C(=C1/OC(C(O)C(O)C(O)CO)CN1C)[P+](c1ccccc1)(c1ccccc1)c1ccccc1 (stereo not given) | 114%
19 | COc1cc2c(c(OC)c1OC)C(=O)N[C@@H]1[C@@H](O)[C@@H](O)[C@H](O)C[C@@H]21 | 108%
20 | O=C(CN1C(=O)/C(=C/c2ccco2)SC1=S)NCCc1c[nH]c2ccc(F)cc12 | 95.9%

Row | Compound | growth
21 | COc1ccc(C2CC(c3ccc4c(c3)OCO4)=Nc3c(N)ncnc3N2)cc1 (stereo not given) | 103%
22 | C=CCOC(=O)C1=C(C)NC(=O)NC1c1c(Cl)n(C)c2ccccc12 (stereo not given) | 98.8%
23 | Cn1c(=O)c2c(nc(NC3=NS(=O)(=O)c4ccccc43)n2Cc2ccccc2)n(C)c1=O | 96.5%
24 | C(/C=C/c1ccccc1)=Nc1ccc(CCc2ccc(N=C/C=C/c3ccccc3)cc2)cc1 | 108%
25 | N#Cc1c(-c2ccccc2)nc2c(c(-c3ccccc3)nn2-c2ccccc2)c1-c1ccc(N2CCOCC2)cc1 | 104%
26 | O=c1nc(Nc2nc3ccccc3s2)[nH]c(=O)c2ccccc12 | 109%
27 | c1ccc2cc(Cn3c[n+](Cc4ccc5ccccc5c4)c4ccccc43)ccc2c1 | 3.56% (active)
28 | CCCCc1oc2ccccc2c1C(=O)c1ccc(O)cc1 | 83.2%
29 | COc1cc(-c2cc(-c3ccc(Nc4ncnc5cc(Cl)ccc45)cc3)nc(N3CCN(C)CC3)n2)cc(OC)c1OC | 73.2%
30 | CCN1C(=S)N(CC)C2C1NC(=S)N2/N=C/C=C/c1ccccc1OC (stereo not given) | 16.3%
31 | O=C(N/N=C/c1ccc([N+](=O)[O-])cc1)c1ccc2nc(-c3ccc(Cl)cc3)[nH]c2c1 | 36.8%
32 | Cc1[nH]c(/C=C/C(=O)c2ccc(C(F)(F)F)c(F)c2)c(C)c1C(=O)NCC(C)C | 97.9%
33 | CC(O)c1ncc(/C=C2\SC(=S)N(Cc3ccccc3)C2=O)s1 (stereo not given) | 109%
34 | COc1ccc(C(c2cc(OC)c(OC)c(OC)c2)N2CCN(Cc3ccccc3)CC2)cc1 (stereo not given) | 59.1%
35 | COc1ccc(C2C3=C(COC3=O)N(CCO)c3cc4c(cc32)OCCO4)cc1OC (stereo not given) | -11.4% (active)
36 | Nc1ccc([N+](=O)[O-])cc1N=C/C=C/c1ccccc1 | 67.4%
37 | N#Cc1c(NC(=O)c2cccs2)[n+]([O-])c2ccc(Cl)cc2[n+]1[O-] | 56.9%
38 | O=C(Nc1cccc(NC(=O)C2CCCCC2)c1)c1ccccn1 | 111%
39 | O=S(=O)(c1ccccc1)N1CCCN(c2nc(-c3ccccc3)nc3nc(-c4ccccc4)oc23)CC1 | 116%
40 | Clc1ccc(-c2cn3ccsc3n2)c(Cl)c1Cl | 84.3%
